Bioassay records from PubChem.
In the library only some 18% were active in any assay of this set; here they are far more common.
TDP1 block = TDP1 (human) enzyme inhibition. Potency, µM (titrated, usually from 130 µM), actives largely listed as inhibitors. AID 485290. recombinant TDP1, AlphaScreen DNA substrate cleavage. 350,000 compounds, 0.28% hits. Q9NUW8; further: nearly all actives have a fitted effect of over 40% in size
Target sequence (Q9NUW8 whole entry, looked up): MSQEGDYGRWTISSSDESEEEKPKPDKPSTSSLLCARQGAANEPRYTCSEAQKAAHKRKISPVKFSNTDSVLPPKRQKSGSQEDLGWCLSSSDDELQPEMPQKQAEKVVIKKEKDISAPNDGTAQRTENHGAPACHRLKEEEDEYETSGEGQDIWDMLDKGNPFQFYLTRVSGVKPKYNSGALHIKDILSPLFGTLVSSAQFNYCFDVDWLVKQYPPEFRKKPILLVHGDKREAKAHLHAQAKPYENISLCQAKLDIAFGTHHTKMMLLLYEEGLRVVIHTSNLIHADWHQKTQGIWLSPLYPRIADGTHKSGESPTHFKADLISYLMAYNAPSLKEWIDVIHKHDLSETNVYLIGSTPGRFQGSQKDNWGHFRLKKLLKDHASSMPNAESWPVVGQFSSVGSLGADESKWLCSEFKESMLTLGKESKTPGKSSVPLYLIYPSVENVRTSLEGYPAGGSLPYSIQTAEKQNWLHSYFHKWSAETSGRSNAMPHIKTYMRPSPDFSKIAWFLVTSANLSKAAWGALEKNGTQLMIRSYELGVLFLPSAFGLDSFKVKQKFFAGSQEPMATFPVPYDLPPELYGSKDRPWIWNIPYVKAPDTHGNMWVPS
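AlphaScreen read-out: signal falls as enzyme removes the 3' tyrosine-FITC from a 5'-biotinylated DNA oligo (15 nM, 5 min, RT). Enzyme was E. coli-made recombinant Tdp1 at 1 nM, exposed to compound for 15 min beforehand; beads 10 ug/ml, 10 min.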
IL-1B inflam inh = inflammasome signaling inhibition, IL-1 beta readout; activity change, % at 57.5 µM; 360,000 compounds, 4.7% hits; THP-1 LPS/ATP IL-1B secretion, AlphaLISA, 16 h; active compounds read low; in the data active means activity change below about -50%; inconclusive means mostly about -30% to -49%
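Secreted IL-1B measured by AlphaLISA bead assay after 16 h compound exposure of THP-1 cells; compounds (final up to 57.5 uM) added 1 h before LPS (250 ng/mL) and ATP (1.25 mM) stimulation; lower signal means less secretion.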
TGFb inhibitor = blocks TGF-b signaling | HepG2 CAGA-GFP TGF-b/SMAD3 reporter, GFP fluorescence, 18 h; TGF-beta stimulated, 500 pg/mL final | Potency, µM (doses to about 46.1 µM), hits mostly inhibitors | 410,000 compounds, 1.2% hits | AID 588855; further: nearly all actives have a fitted effect of over 65% in size
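Read-out: total well GFP (ex488/em500-530) summed from mean per-cell fluorescence. Cells: HEPG2 CAGA-GFP, 1% FBS DMEM, 18 h at 37 degrees C with 500 pg/mL final TGF-beta. Unstimulated wells served as the full-inhibition control; stimulated DMSO wells = 0%.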
DT40 TDP1 CPT = DT40-hTDP1 cell growth loss with CPT | chicken DT40 Tdp1-/-;hTDP1 cells + 20 nM CPT, ATP luminescence, 48 h | Potency, µM (highest dose often 46.2 µM), actives largely listed as inhibitors | 420,000 compounds, 12% hits | AID 686979; further: nearly all actives have a fitted effect of over 55% in size
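Chicken DT40 Tdp1-/- cells stably complemented with human TDP1 were seeded at 400 cells/well in medium containing 20 nM camptothecin, exposed to pin-transferred compounds, and grown at 37 °C for at least 48 hr. Viability was read as ATP luminescence.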
DT40 TDP1 no CPT = qHTS for Inhibitors of human tyrosyl-DNA phosphodiesterase 1 (TDP1): qHTS in cells in absence of CPT | DT40 Tdp1-/- hTDP1 cells, no CPT, ATP luminescence, 48 h | Potency, µM (titrated, usually from 46.2 µM), hits mostly inhibitors | 420,000 compounds, 15% hits | AID 686978, 2013; further: nearly all actives have a fitted effect of over 55% in size
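Luminescent ATP content (CellTiter-Glo) served as the growth readout. Knockout chicken DT40 cells expressing human TDP1 were exposed to compounds without camptothecin for a minimum 48 hr at 37 °C.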
HepG2 tox = HepG2 cytotoxicity, counter-screen for TGF-b inhibitors | HepG2 CAGA-GFP viability, ATP luminescence, 18 h | Potency, µM (titrated, usually from 46.1 µM), hits mostly cytotoxic | 410,000 compounds, 0.76% hits | AID 588856
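HepG2 CAGA-GFP cells (1000/well, DMEM with 1% FBS) received compound, then TGF-beta at 500 pg/mL final, and were incubated 18 hours at 37 degrees C. Viability was read by CellTiter-Glo luminescence. Media-only wells were set as complete cell-killing and DMSO as no toxicity.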
Numbers stand for hits; n = inactive; u = inconclusive; x = no result given; ! = not confirmed by another sample; [ ] = another dose, or the depositor's remark. Unless noted, the call rests on the fitted dose curve; in most records, active means well fitted curve in the direction sought with a large enough effect; inconclusive means small, poorly fitted or top-dose-only effect, or another doubt; inactive means no such curve, though single readings can be large; an effect the other way counts as inactive or inconclusive.

SMILES | TDP1 block | IL-1B inflam inh | TGFb inhibitor | DT40 TDP1 CPT | DT40 TDP1 no CPT | HepG2 tox
CNCc1ccccc1Sc1ccc(OC)c(OC)c1 | n | n | n | u | u | n
Cn1c(=O)c2c(SCc3ccccn3)nc(CC(C)(C)C)nc2n(C)c1=O | n | n | n | 21µM | 21µM | n
Oc1cccc(C=NN=C2c3ccccc3-c3ccccc32)c1 | x | n | u | n | n | n
CCCn1c(=O)c2c(nc3n2CC(C)CN3Cc2ccccc2)n(C)c1=O (configuration not stated) | n | n | n | u | u | n
Cc1cc(C)cc(NC(=O)CSc2ccc(-c3cccs3)nn2)c1 | n | -72 | u | u | 21µM! | n
O=C(c1ccc([N+](=O)[O-])cc1)N(Cc1ccco1)c1ccccn1 | n | x | n | n | n | n
Cc1ccc(C)c(NC(=O)CSc2nnc(NC(=O)Nc3ccccc3)s2)c1 | n | x | n | n | n | n
CCN(CC)C(=O)CSc1nnc(-c2cc3ccccc3cc2O)n1CC | n | n | n | 0.92µM | 9.2µM | n
O=C(COc1ccc(Cl)cc1)N(Cc1ccccc1)c1ccccn1 | n | n | n | n | n | n
C=CC[C@H](CC(=O)N(CCO)Cc1ccccc1)C(=O)N[C@H](COC(=O)[C@@H](CC=C)CC(=O)OC(C)(C)C)Cc1ccccc1 | n | -79.9 | u | 14.6µM | 13µM | n
CCOc1ccc(S(=O)(=O)N(CC(=O)NC2CCCCC2C)Cc2ccco2)cc1 (configuration not stated) | n | u | n | 15µM | 26µM | n
CC1(C(=O)NCC2CC2)CCN1C(=O)C1(c2ccccc2)CC1 (configuration not stated) | x | n | n | n | n | n
CC1CCCC(NC(=O)COC(=O)/C=C/c2ccco2)C1C (configuration not stated) | u | n | n | u | n | n
CC(C)N(C)c1ncnc2c1ncn2[C@H]1CN(Cc2cccnc2)C[C@@H](CO)O1 | x | n | n | n | n | n
Clc1ccc2c(c1)C1CC2CCN1Cc1ccccc1 (configuration not stated) | x | n | n | n | n | n
O=C(Cn1c(=O)n(-c2ccc(Cl)cc2)c(=O)c2sc3ccccc3c21)NC1CCCC1 | n | x | n | 13µM | 18.4µM | n
Cc1nc2c(-c3ccccc3)c(C)[nH]n2c(=O)c1Cc1ccc(C(C)C)cc1 | n | x | n | 2.59µM | 2.31µM | n
CCCN1CCC(N2CCCC(C(=O)O)C2)CC1 (configuration not stated) | n | n | n | n | n | n
CCN(CCCNC(=O)c1cc2c(=O)[nH]c3ccc(C)cc3c2s1)Cc1ccccc1 | n | x | 11µM | 7.3µM | 4.6µM | 13µM
Cc1ccc([N+](=O)[O-])cc1N/C=C/C(=O)c1ccco1 | n | n | n | u | 21µM | n
CCOc1ccc(CNC(=O)CCCn2c(=O)c3cccn3c3cccnc32)cc1 | n | x | n | u | u | n
COc1ccccc1NC(=O)C1=C(C)Nc2nc3ccccc3n2C1c1cccc(OC)c1OC (configuration not stated) | n | x | n | 16µM | u | n
C=CCN(CC=C)C(=S)NC(=O)/C=C/c1ccc(C)cc1 | n | n | n | n | u | n
COC(=O)CN(c1nc(C)c(Br)c(OC)n1)S(=O)(=O)c1ccccc1 | x | n | n | n | n | n
Cc1c(S(=O)(=O)NC2CCCCCC2)c(=O)n(C)c(=O)n1C | x | n | n | n | n | n
CCOC(=O)c1csc(NC(=O)CCS(=O)(=O)c2ccc(Cl)cc2)n1 | x | n | n | u | 18µM | n
CCNc1nc(NC(C)C)nc(SCCOc2ccc(C)cc2)n1 | n | n | u | 16µM | 23µM | n
CN(C)S(=O)(=O)c1cccc(NC(=S)N/N=C/c2ccco2)c1 | n | n | u | 4.6µM | 5.8µM | n
